Test results: PubChem BioAssay (NCATS)
“And” between values parts separate entries of the source, which are not always exact repeats. Equal entries are not always repeated. Records with an inconclusive call do not appear. The source made the active and inactive calls. Unless noted, calls follow the shape of the dose curve; as a rule, active = well fitted curve in the direction sought with a large enough effect; inconclusive = small, poorly fitted or top-dose-only effect, or another doubt; inactive = no such curve, though single readings can be large; an effect the other way counts as inactive or inconclusive.

Key:
[1] = Cell Viability - BJ (AID 421; calls by dose curve;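 also: potency is read from the fitted curve at half-maximal effect; cells exposed to compound for 40 hours at 37 °C before readout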); conditions: BJ fibroblast viability, qHTS
In short: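 Cytotoxicity as drop in intracellular ATP (CellTiter-Glo, 20 min RT) after 40 hr compound exposure of BJ fibroblasts at 37 °C. Titrations scaled between DMSO and 100 uM tamoxifen, Hill-fitted for AC50.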

[2] = Cell Viability - Mesenchymal (AID 546); conditions: mesenchymal cells viability, qHTS; series mostly up to 91.7 µM;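 also: cells exposed to compound for 40 hours before reading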
In short: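 Human kidney mesenchymal cells from normal renal glomeruli, 1000 cells/well, rested 5 hr at 37 °C, then treated 40 hr at 37 °C in complete medium. Cellular ATP read by CellTiter-Glo luminescence; AC50 from Hill-equation fits.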

[3] = Cellular Toxicity (caspase-3) HepG2 (AID 654); conditions: HepG2 caspase-3 activation, luminescence, 0% = DMSO only, 100% = tamoxifen; series mostly up to 92.2 µM;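 also: cells exposed to compound for 16 hours before reading; 0% = DMSO alone and 100% = caspase signal from 100 µM tamoxifen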
In short: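 HepG2 cells (1500/well) were treated 16 h at 37 °C in complete medium, then caspase 3/7 activity was read by Caspase-Glo luminescence. Data were normalized to DMSO and 100 uM tamoxifen; AC50 came from Hill-equation fits of qHTS concentration-response.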

[4] = Cellular Toxicity (caspase-3) HUV-EC-C (AID 656); conditions: HUV-EC-C cells, caspase-3 activation (apoptosis), vehicle = 0, 100 µM tamoxifen = 100%; series mostly up to 92.2 µM
In short: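 Luminescent caspase-3/7 activation (aminoluciferin substrate cleavage) in HUV-EC-C cells after 16 hr compound exposure, 37°C. Signal normalized to DMSO basal and 100 uM tamoxifen as 100%; AC50 from concentration-response fitted with the Hill equation.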

[5] = Cellular Toxicity (caspase-3) BJ (AID 658); conditions: BJ fibroblasts, luminescence, normalized: DMSO 0%, staurosporine 100%; series mostly up to 91.7 µM
In short: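 BJ human foreskin fibroblasts, 1000 cells/well, treated 16 hours at 37 °C in complete medium; caspase 3/7 activity by Caspase-Glo luminescence after 1 hr at room temperature. Normalized to DMSO and 10 uM staurosporine; AC50 from Hill fits.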

[6] = Cellular Toxicity (caspase-3) MRC-5 (AID 659); conditions: MRC-5 cells, luminescence, normalized: DMSO 0%, 10 µM staurosporine 100%; series mostly up to 91.7 µM
In short: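 MRC-5 human normal lung fibroblasts, 1500 cells/well, treated 16 h at 37 °C in complete medium. Caspase 3/7 measured by Caspase-Glo luminescence after 1 h at room temperature. Normalized to DMSO and 10 uM staurosporine; AC50 from Hill fit.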

[7] = Cellular Toxicity (caspase-3) SK-N-SH (AID 661); conditions: SK-N-SH caspase-3 activation, qHTS; series mostly up to 91.7 µM
In short: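 Human SK-N-SH neuroblastoma cells, 1500/well, were exposed to compounds for 16 hours at 37 °C. Caspase-Glo 3/7 luminescence was normalized to DMSO (basal) and 10 uM staurosporine (100%), and AC50 came from a Hill fit.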

[8] = Cellular Toxicity (caspase-3) Hek293 (AID 664); conditions: HEK293 caspase-3 activation, DMSO = 0%, 100 µM tamoxifen = 100%; at 92.2 µM (top of the series);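 also: cells exposed to compound for 16 h at 37 °C before readout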
In short: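 HEK293 cells in complete medium treated 16 h at 37 °C, then Caspase-Glo 3/7 luminescence read after 20 min at room temperature. Normalized to DMSO and 100 uM tamoxifen; AC50 from Hill fit of concentration-response.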

[9] = MultiTox-Fluor Cytotoxicity Assay - LYMP1-001 - Dead Cells (AID 946); conditions: LYMP1-001 lymphoblastoid cells, dead-cell protease fluorescence; series mostly up to 92.2 µM
In short: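 Cytotoxicity as increased dead-cell protease fluorescence (bis-AAF-R110, 485/520 nm), read 60 min after MultiTox-Fluor reagent. Human lymphoblastoid line exposed 16 h; Hill-fitted AC50, with DMSO as 0% and 15 uM tetraoctylammonium bromide as 100%.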

[10] = Cell Viability - LYMP1-002 - Assay at 16 hr (AID 948); conditions: LYMP1-002 lymphoblastoid cell viability; series mostly up to 92.2 µM;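 also: 0% = DMSO alone and full effect = 92 µM tetraoctylammonium bromide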
In short: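 LYMP1-002 human lymphoblastoid cells, 2500/well; 5 hr 37 C; cpd 16 hr 37 C; CellTiter-Glo 30 min RT; luminescence (ATP). Concentration-response, Hill-fit AC50. Pos ctrl tetraoctylammonium bromide.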

[11] = MultiTox-Fluor Cytotoxicity Assay - LYMP1-002 - Live Cells (AID 955); conditions: LYMP1-002 lymphoblastoid live-cell protease fluorescence viability; series mostly up to 46.1 µM; also: % is scaled to controls: 0 for no effect and ±100 for the full control effect
In short: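 Human lymphoblastoid LYMP1-002 cells, 2500/well, treated 16 h at 37 C in complete medium. Live-cell protease activity via GF-AFC fluorescence (Ex/Em 405/510) after 60 min reagent incubation; AC50 from Hill fits.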

[12] = MultiTox-Fluor Cytotoxicity Assay - LYMP1-003 - Dead Cells (AID 961); conditions: LYMP1-003 lymphoblastoid cells, dead-cell protease fluorescence; series mostly up to 92.2 µM; also: nearly all actives have a fitted effect of over 70% in size
In short: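 Dead-cell protease release, detected as bis-AAF-R110 fluorescence at 485/520 nm, was measured in LYMP1-003 cells after 16 h compound treatment at 37 C. AC50 values came from Hill-modeled qHTS curves normalized to DMSO (0%) and 15 uM tetraoctylammonium bromide (100%).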

[13] = MultiTox-Fluor Cytotoxicity Assay - LYMP1-003 - Live Cells (AID 962); conditions: LYMP1-003 lymphoblastoid cells, MultiTox-Fluor live-cell protease fluorescence; series mostly up to 92.2 µM;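 also: 0% = DMSO only and full loss = 92 µM tetraoctylammonium bromide; cytotoxic hits lower the live-cell protease signal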
In short: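 LYMP1-003 lymphoblastoid cells, 2500/well in complete medium, treated 16 h at 37 C; live-cell protease cleavage of GF-AFC read by fluorescence (Ex/Em 405/510) after 60 min reagent; AC50 from Hill fits of concentration-response.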

[14] = Cell Viability - LYMP1-003 - Assay at 24 hr (AID 963); conditions: LYMP1-003 lymphoblastoid cell viability; series mostly up to 92.2 µM;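 also: plate controls were DMSO only for no effect and tetraoctylammonium bromide positive control for full effect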
In short: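 Human lymphoblastoid LYMP1-003 cells, 2500/well, treated 24 h at 37 C in complete medium. Viability read as intracellular ATP by CellTiter-Glo luminescence after 30 min at room temperature; AC50 from Hill-equation fits of qHTS concentration-response.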

[15] = Cell Viability - LYMP2-003 (AID 965); conditions: LYMP2-003 lymphoblastoid cell viability; series mostly up to 92.2 µM;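 also: cells exposed to compounds for 24 h before reading; 0% = DMSO only and full effect = 92 µM tetraoctylammonium bromide; nearly all actives have a fitted effect of over 50% in size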
In short: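 CellTiter-Glo luminescence (cellular ATP) after 24 h compound exposure at 37 C in complete medium; 2500 cells/well, 5 h settling beforehand. Concentration-response fitted to standard Hill equation for AC50. Tetraoctylammonium bromide served as positive control.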

[16] = Cell Viability - LYMP2-025 (AID 976); conditions: LYMP2-025 lymphoblastoid cell viability; series mostly up to 92.2 µM;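 also: plate controls were DMSO only for no effect and tetraoctylammonium bromide control for full effect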
In short: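 Human lymphoblastoid LYMP2-025 cells, 2500/well, exposed 24 h at 37 C in complete medium in 1536-well qHTS. Viability as cellular ATP by CellTiter-Glo luminescence; AC50 from Hill fits of concentration-response data.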

[17] = Cell Viability - LYMP2-016 (AID 984); conditions: LYMP2-016 lymphoblastoid cell viability, qHTS; series mostly up to 92.2 µM; also: % is scaled to controls: 0 for no effect and ±100 for the full control effect; nearly all actives have a fitted effect of over 55% in size
In short: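 qHTS, 1536-well: 2500 LYMP2-016 cells/well, 5 hr 37 C, compound added, 24 hr 37 C, CellTiter-Glo 30 min RT, luminescence. Tetraoctylammonium bromide positive control. AC50 via Hill fit.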

[18] = Cell Viability - LYMP2-026 (AID 989); conditions: LYMP2-026 lymphoblastoid cell viability, qHTS; series mostly up to 92.2 µM; also: % is scaled to controls: 0 for no effect and ±100 for the full control effect; nearly all actives have a fitted effect of over 50% in size
In short: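 Human lymphoblastoid LYMP2-026 cells, 2500/well, exposed to compound 24 h at 37 C in complete medium. Viability as intracellular ATP by CellTiter-Glo luminescence; AC50 from Hill fits of qHTS concentration-response.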

[19] = qHTS Assay for Identification of Small Molecule Inducers of Hypoxia Response (AID 2120; active = well fitted curve in the direction sought with a large enough effect in the signal ratio, with a control signal flat, not every such curve was filed as active; the % refers to the signal ratio; also: 0% is about no effect); conditions: hypoxia response reporter cells, beta-lactamase ratio readout; series mostly up to 104 µM
In short: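 HRE-bla ME-180 cells in Opti-MEM with 0.5% dialyzed FBS, pre-plated 4-5 h, then compound titration for 17 h at 37 degrees Celsius. CCF4 loaded 2.5 h at room temperature; 460/530 nm ratio gave %Activity and AC50 for induction.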

[20] = target: Peroxisome proliferator-activated receptor alpha (Homo sapiens) (UniProt Q07869); assay: qHTS assay for small molecule agonists of the peroxisome proliferator-activated receptor alpha (PPARalpha) signaling pathway (AID 651778); conditions: PathHunter PPARalpha complementation, chemiluminescence, 6 h; stronger effect = higher value; also: % of control where 0% means no effect
In short: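 Enzyme-fragment complementation assay in which ligand-bound PPARalpha translocates and forms an active enzyme that generates chemiluminescence. Cells were plated overnight, exposed to compound for 6 hr at 37 C, and then given detection reagent for 60 min at room temperature.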

Peroxisome proliferator-activated receptor alpha (Homo sapiens), sequence (Q07869 whole entry, looked up, the tested form may be a part): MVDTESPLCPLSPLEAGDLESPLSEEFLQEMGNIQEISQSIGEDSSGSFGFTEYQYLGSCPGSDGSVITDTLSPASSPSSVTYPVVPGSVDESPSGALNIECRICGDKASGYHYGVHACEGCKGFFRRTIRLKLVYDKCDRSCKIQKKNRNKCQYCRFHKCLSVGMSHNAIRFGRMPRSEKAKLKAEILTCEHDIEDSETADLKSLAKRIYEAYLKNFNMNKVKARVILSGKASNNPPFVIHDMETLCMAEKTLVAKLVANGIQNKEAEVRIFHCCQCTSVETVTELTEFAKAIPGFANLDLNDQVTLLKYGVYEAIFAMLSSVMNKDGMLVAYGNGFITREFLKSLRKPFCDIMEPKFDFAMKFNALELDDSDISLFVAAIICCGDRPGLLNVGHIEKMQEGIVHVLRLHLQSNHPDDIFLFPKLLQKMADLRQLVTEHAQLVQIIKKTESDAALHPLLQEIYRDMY

N#CC(O)c1ccccc1 (centres undefined)
inactive: Potency [1] > 92 µM | Potency [2] | outcome [3] | outcome [4] | outcome [5] | outcome [6] | Potency [7] | caspase-3 activation [8] 0.0339% | outcome [9] | outcome [10] | outcome [11] | Potency [12] | outcome [13] | outcome [14] | Potency [15] | Potency [16] | Potency [17] | Potency [18] | Potency [19] | max response [20] 12.9%

O=[N+]([O-])c1ccccc1O
inactive: Potency [1] > 92 µM | Potency [2] | outcome [3] | outcome [4] | outcome [5] | outcome [6] | Potency [7] | caspase-3 activation [8] -0.522% | outcome [9] | outcome [10] | outcome [11] | Potency [12] | outcome [13] | outcome [14] | Potency [15] | Potency [16] | Potency [17] | Potency [18] | Potency [19] | max response [20] -0.691%

O=S(=O)(O)F
inactive: Potency [1] > 92 µM | Potency [2] | outcome [3] | outcome [4] | outcome [5] | outcome [6] | Potency [7] | caspase-3 activation [8] 4.29% | outcome [9] | outcome [10] | outcome [11] | Potency [12] | outcome [13] | outcome [14] | Potency [15] | Potency [16] | Potency [17] | Potency [18] | Potency [19] | max response [20] -0.405%

COC(=O)Nc1nc2ccccc2[nH]1
inactive: Potency [1] > 92 µM | Potency [2] | outcome [3] | outcome [4] | outcome [5] | outcome [6] | Potency [7] | caspase-3 activation [8] -4.59% | outcome [10] | outcome [11] | Potency [12] | outcome [13] | outcome [14] | Potency [15] | Potency [16] | Potency [17] | Potency [18] | Potency [19] | max response [20] -5.67% and 0.607%

ClC(Cl)(Cl)C(Cl)(Cl)Cl
inactive: Potency [1] > 92 µM | Potency [2] | outcome [3] | outcome [4] | outcome [5] | outcome [6] | Potency [7] | caspase-3 activation [8] -1.3% | outcome [9] | outcome [10] | outcome [11] | Potency [12] | outcome [13] | outcome [14] | Potency [15] | Potency [16] | Potency [17] | Potency [18] | Potency [19] | max response [20] -2.99%

c1ccc(Nc2ccc(Nc3ccccc3)cc2)cc1
inactive: Potency [1] > 92 µM | Potency [2] | outcome [3] | outcome [4] | outcome [5] | outcome [6] | Potency [7] | caspase-3 activation [8] -2.23% | outcome [9] | outcome [10] | outcome [11] | Potency [12] | outcome [13] | outcome [14] | Potency [15] | Potency [16] | Potency [17] | Potency [18] | Potency [19] | max response [20] -0.732%
